Reference: the supplement of paper PMC11732987, “Enantioselective OTUD7B fragment discovery through chemoproteomics screening and high-throughput optimisation” (Communications Chemistry, 2025)

Tests used:
Assay in all cases: log2 ratio of Biotin-Ahx-Ub-VS probe labelling (fragment/DMSO); higher = less target engagement (more negative = stronger competition), active = hit call of the paper (q ≤ 0.05, log2 ratio ≤ -1)
Conditions in all cases: compound concentration: 200 uM; treatment time: 3 h
USP19 = molecular target: T1, USP19 (UniProt O94966)
T1 sequence (whole entry): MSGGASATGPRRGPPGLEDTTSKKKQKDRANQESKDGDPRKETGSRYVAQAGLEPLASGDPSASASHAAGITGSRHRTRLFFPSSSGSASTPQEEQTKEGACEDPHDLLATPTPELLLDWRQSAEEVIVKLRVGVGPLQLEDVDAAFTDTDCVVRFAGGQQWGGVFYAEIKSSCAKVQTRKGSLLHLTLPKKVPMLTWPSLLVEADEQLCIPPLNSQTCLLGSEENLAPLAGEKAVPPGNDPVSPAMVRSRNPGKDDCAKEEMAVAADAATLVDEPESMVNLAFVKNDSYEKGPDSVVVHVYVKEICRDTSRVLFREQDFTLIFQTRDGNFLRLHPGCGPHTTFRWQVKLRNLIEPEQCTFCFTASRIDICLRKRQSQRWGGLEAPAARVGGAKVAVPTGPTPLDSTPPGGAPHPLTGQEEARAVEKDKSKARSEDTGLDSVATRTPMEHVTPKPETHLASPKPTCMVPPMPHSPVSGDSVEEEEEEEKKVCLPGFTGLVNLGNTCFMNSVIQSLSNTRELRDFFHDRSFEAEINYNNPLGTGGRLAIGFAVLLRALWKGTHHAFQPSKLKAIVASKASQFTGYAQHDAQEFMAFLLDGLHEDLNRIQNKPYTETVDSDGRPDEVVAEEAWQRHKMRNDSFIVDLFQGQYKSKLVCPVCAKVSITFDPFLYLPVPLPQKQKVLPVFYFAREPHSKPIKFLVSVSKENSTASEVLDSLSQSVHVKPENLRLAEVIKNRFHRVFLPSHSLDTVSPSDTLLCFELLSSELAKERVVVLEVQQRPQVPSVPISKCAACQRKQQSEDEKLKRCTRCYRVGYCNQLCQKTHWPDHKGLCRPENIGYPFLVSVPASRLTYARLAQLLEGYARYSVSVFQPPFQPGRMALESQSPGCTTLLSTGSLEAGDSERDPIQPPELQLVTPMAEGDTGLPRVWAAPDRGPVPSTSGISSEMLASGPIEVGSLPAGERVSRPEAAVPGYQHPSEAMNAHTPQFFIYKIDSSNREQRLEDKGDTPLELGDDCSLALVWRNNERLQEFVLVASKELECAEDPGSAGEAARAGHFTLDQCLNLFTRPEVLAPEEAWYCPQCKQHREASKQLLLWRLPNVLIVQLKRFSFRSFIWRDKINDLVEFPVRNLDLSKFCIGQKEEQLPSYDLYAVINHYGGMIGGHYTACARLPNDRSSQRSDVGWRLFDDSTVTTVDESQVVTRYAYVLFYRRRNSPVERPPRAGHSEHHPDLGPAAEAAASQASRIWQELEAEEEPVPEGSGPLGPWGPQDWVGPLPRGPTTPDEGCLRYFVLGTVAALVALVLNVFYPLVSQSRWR
Outline: (§1)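 Labelling with Biotin-Ahx-Ub-VS (0.5 µM final, 1 h) followed a 3 h triplicate treatment of HEK293T lysate (495 µg per sample, Tris/CHAPS/IGEPAL buffer with protease inhibitors) with fragment at 200 µM or vehicle. Labelled DUBs were NeutrAvidin-enriched, digested with LysC and trypsin, and run by diaPASEF LC-MS/MS. The values, average log2 fragment/vehicle ratios by unpaired t-test, come from global-median-normalised Spectronaut label-free quantities. Proteins with ≥2 unique peptides were used.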

USP22 = molecular target: T2, USP22 (UniProt Q9UPT9)
T2 sequence (whole entry): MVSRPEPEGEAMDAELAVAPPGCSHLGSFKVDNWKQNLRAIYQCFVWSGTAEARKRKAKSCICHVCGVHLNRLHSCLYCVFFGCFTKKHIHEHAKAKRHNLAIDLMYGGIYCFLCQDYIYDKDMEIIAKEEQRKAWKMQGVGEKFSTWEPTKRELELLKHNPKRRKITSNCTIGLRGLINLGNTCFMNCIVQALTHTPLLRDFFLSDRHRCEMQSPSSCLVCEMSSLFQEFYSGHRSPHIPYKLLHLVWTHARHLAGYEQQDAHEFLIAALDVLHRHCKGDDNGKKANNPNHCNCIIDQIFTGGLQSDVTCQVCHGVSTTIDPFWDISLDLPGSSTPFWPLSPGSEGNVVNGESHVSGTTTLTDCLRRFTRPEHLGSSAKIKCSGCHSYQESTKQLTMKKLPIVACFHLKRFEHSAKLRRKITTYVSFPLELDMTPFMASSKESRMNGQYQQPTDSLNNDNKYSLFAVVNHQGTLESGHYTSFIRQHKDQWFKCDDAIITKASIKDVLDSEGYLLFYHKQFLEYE
Outline: as §1

USP24 = USP24 (UniProt Q9UPU5)
Outline: as §1

USP25 = molecular target: T3, USP25 (UniProt Q9UHP3)
T3 sequence (whole entry): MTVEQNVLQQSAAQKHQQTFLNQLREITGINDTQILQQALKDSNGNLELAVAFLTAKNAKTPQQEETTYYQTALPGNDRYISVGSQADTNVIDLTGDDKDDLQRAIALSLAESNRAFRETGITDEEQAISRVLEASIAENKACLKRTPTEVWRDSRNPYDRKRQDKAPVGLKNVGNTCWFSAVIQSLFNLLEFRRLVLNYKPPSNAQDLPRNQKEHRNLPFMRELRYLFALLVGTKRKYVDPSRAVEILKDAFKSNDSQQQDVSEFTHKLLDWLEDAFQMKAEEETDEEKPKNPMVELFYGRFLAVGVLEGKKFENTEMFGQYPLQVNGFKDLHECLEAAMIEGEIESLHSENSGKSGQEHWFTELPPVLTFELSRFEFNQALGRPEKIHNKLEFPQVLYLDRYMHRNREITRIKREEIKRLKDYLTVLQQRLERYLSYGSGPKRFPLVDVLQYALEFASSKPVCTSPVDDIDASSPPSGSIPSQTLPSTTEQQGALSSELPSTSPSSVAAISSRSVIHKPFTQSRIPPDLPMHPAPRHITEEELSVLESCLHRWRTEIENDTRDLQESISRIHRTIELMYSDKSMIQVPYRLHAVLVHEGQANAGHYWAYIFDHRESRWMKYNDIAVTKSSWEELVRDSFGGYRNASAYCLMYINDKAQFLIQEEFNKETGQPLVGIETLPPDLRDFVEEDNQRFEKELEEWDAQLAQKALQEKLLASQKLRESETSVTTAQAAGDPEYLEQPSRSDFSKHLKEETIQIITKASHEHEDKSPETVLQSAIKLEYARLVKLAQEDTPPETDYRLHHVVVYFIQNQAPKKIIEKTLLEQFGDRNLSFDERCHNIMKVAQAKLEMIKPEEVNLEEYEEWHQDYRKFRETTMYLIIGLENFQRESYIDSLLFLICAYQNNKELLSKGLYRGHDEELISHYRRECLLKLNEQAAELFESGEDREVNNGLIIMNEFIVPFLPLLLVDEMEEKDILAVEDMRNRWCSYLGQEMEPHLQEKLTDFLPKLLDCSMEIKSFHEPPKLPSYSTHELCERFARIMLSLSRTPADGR
Outline: as §1

USP28 = molecular target: T4, USP28 (UniProt Q96RU2)
T4 sequence (whole entry): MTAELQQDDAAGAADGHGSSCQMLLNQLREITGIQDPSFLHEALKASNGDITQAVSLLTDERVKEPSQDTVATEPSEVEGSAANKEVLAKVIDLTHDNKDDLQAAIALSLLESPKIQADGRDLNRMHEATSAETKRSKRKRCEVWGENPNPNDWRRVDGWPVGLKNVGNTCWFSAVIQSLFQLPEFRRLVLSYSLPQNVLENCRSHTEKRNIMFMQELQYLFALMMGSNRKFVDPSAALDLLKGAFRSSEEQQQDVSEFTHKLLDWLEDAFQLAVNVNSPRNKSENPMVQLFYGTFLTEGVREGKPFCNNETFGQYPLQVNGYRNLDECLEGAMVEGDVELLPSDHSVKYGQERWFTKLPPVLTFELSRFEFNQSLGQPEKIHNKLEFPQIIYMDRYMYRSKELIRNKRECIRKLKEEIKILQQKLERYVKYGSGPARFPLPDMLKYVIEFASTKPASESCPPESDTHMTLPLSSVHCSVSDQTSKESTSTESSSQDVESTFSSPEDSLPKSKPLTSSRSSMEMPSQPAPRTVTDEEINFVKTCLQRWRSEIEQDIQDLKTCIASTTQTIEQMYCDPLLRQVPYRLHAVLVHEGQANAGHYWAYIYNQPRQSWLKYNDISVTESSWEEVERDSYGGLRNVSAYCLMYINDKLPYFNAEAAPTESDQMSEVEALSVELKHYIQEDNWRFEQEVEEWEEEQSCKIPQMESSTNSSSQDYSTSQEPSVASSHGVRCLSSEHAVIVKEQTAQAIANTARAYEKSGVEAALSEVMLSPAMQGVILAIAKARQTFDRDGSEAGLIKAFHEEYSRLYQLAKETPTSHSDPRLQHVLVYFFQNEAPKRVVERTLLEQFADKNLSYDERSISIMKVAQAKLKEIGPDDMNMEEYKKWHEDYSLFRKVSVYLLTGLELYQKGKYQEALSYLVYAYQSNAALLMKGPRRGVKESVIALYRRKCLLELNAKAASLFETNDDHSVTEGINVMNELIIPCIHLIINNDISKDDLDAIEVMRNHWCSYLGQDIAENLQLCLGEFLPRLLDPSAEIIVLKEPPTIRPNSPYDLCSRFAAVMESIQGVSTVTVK
Outline: as §1

Measured: log2 ratio of Biotin-Ahx-Ub-VS probe labelling

Chain of USP24 (Q9UPU5 whole entry): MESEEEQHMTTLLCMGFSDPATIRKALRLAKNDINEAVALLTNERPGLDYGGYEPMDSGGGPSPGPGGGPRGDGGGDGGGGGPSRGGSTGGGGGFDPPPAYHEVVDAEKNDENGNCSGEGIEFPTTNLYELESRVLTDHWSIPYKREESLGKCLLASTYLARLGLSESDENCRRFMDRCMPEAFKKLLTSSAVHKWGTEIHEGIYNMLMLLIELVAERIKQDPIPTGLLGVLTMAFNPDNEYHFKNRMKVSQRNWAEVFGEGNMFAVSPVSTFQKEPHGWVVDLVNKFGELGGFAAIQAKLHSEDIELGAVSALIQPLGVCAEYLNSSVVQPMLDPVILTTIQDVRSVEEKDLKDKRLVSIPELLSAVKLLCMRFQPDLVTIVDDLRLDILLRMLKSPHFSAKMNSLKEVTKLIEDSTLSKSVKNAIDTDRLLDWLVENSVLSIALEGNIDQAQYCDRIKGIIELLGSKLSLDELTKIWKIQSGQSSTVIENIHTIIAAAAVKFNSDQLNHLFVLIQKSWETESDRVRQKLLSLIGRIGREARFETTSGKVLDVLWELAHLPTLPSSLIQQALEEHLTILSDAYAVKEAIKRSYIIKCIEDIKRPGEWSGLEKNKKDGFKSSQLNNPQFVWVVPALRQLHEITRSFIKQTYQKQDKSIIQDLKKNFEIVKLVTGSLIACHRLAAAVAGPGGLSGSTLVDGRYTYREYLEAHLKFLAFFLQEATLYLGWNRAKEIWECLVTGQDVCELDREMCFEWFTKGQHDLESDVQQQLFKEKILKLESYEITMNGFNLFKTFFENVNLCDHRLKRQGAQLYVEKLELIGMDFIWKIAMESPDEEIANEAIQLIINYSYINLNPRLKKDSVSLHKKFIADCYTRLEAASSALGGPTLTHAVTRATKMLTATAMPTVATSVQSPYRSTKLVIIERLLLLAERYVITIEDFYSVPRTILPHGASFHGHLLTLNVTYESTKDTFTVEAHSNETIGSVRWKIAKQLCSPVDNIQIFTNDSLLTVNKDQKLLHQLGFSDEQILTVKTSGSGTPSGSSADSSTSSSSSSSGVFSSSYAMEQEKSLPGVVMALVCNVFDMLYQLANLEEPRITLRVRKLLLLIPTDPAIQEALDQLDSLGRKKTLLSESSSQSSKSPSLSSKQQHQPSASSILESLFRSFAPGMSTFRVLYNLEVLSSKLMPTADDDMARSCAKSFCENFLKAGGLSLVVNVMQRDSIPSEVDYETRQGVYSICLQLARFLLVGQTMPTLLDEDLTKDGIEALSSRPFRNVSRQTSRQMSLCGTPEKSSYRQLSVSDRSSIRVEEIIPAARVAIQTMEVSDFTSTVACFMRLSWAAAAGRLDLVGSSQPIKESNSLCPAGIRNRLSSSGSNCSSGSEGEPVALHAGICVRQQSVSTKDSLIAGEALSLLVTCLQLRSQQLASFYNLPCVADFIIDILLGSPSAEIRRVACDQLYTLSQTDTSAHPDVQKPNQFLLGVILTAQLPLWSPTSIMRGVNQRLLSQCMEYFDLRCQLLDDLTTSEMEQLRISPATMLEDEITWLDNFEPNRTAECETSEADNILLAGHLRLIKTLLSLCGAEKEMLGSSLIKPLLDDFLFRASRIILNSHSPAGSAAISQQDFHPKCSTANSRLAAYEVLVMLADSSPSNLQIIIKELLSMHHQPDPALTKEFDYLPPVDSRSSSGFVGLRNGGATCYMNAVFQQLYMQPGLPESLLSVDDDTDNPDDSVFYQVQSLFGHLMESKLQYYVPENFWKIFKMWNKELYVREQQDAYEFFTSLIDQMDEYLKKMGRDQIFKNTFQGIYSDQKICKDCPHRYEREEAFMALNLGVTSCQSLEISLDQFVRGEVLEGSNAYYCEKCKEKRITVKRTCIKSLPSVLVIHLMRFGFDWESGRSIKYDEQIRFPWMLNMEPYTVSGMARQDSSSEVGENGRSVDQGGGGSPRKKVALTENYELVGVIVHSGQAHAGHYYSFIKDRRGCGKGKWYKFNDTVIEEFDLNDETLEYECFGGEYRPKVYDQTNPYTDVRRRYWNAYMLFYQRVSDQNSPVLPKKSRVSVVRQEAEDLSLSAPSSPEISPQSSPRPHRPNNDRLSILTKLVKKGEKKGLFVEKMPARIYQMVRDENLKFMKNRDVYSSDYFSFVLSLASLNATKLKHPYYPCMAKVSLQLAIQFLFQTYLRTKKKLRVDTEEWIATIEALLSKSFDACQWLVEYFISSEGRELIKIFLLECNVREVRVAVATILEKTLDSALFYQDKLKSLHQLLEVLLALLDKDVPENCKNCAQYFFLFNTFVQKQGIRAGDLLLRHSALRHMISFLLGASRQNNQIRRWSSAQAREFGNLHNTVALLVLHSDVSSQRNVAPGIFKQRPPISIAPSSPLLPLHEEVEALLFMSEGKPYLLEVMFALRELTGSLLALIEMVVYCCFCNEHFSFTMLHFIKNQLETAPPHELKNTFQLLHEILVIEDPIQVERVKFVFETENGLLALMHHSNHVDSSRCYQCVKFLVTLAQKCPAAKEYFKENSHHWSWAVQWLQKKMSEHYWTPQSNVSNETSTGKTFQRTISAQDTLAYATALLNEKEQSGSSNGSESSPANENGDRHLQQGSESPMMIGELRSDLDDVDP

O=C(CCl)NCc1cccc(F)c1
inactive: USP19 -0.000373 | USP22 -0.171 | USP24 -0.154 | USP25 -0.362 | USP28 -0.556
